# D3 antag: D3 dopamine receptor (human) antagonism. max response, negative = inhibition, %. P35462. 360,000 tested, 2.5% active. D3R cells, DiscoveRx beta-arrestin luminescence, antagonist mode; active compounds read low; in the data active = max response below about -50%; inconclusive = no clear call, values can overlap the other calls; note: % is set by controls: 0 for no effect and ±100 for the full control effect
#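 Cells plated overnight at 1500 cells/well, then exposed to library compounds with dopamine controls for 90 minutes at 37 degrees C. DiscoveRx reagent added for 30–60 minutes at room temperature; luminescence read, quantitative HTS format.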
# GLP1R ag: agonists of human GLP-1 receptor | 380,000 tested, 0.007% active | Potency, µM (top dose mostly 45.6 µM), for the others: top-dose activation, actives largely listed as activators | HEK293 GLP-1R CRE-luciferase, luminescence, 4-6 h; cells express a hypersensitive GLP-1R form | P43220; note: potency is the fitted concentration of half-maximal effect; % of control where 0% means no effect
# Target sequence (P43220 whole entry, looked up): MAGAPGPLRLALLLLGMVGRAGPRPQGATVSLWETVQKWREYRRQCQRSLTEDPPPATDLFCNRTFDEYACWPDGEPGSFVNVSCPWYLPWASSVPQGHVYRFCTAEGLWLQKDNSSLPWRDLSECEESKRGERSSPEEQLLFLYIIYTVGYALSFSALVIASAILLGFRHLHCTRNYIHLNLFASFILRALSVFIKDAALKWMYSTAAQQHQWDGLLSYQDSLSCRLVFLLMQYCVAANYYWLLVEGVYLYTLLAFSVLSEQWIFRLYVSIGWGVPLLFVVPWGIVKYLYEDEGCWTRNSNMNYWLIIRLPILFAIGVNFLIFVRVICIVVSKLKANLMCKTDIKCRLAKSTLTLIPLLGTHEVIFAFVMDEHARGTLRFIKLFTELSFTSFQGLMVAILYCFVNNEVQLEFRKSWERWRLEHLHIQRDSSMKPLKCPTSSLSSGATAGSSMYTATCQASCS
# GLP1R inv ag: GLP-1 receptor (human) inverse agonism | AID 624417 | Potency, µM (series often up to 38.3 µM), for inactives: at the top dose activity change, negative = inhibition, most hits filed as inhibitors | P43220 | 410,000 tested, 1.6% active | HEK293 GLP-1R CRE-luciferase, luminescence, 24 h; GLP-1R form is constitutively active; note: potency is the fitted concentration of half-maximal effect; % is set by controls: 0 for no effect and ±100 for the full control effect; nearly all actives have a fitted effect of over 55% in size
#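 Cells are plated, allowed 12 hours at 37 deg C, then treated with compounds for 24 hr before luciferase detection reagent is added and luminescence is read after 12 min at room temperature. The HEK293 line carries constitutively active GLP-1R with a cAMP-responsive reporter.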
# D3 ag: agonists of human D3 dopamine receptor. 410,000 tested, 0.58% active. D3R DiscoveRx beta-arrestin cells, luminescence, 90 min. max activation, %. P35462; in the data active = max activation above about 30%; note: 0% is about no effect
#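 Agonist mode: compounds and dopamine controls were applied to plated cells for 90 min at 37 degrees C after an overnight attachment at 1500 cells/well. Luminescent read-out followed 30 - 60 minutes at room temperature with DiscoveRx detection reagent.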
# Starred values were filed as active, the others as inactive; u = inconclusive; x = no result given; ! = not active in a repeat. Only some compounds are listed: those with a hit (about 4.3% of all), similar ones and a draw of the others. Unless noted, calls come from the whole dose curve; as a rule, active = well fitted curve in the direction sought with a large enough effect; inconclusive = small, poorly fitted or top-dose-only effect, or another doubt; inactive = no such curve, though single readings can be large; an effect the other way counts as inactive or inconclusive.
SMILES,D3 antag,GLP1R ag,GLP1R inv ag,D3 ag
COc1ccc(C(=O)NC(NC(=S)Nc2ccc(S(N)(=O)=O)cc2)C(Cl)(Cl)Cl)cc1 (stereo not given),-75*,0%,3.2µM*,-2
CCCCn1cnc2c(SCc3ccccc3)nc(N)nc21,0,31%,-23%,0
Cc1c(Cl)cccc1NC(=O)CNS(=O)(=O)c1cccs1,x,-7%,-5%,0
CN(C)c1ccc(/C=C/C=C2/SC(=S)N(c3ccccc3)C2=O)cc1,-67*,-22%,-39%,-10
CC(C)Cn1c(SCC(=O)c2c(N)n(C)c(=O)n(C)c2=O)nc2ccccc21,0,8%,1%,0
Cc1cccc(NC(=O)NCCN2CCN(c3ccccc3)CC2)c1C,-71*,-6%,u,8
N=c1n(CCN2CCCCC2)c2ccccc2n1CC(=O)c1ccc(Cl)c(Cl)c1,u,11%,5.6µM*,-22
CC(c1nnnn1C(C)(C)C)N(Cc1cccnc1)Cc1ccccc1Cl (stereo not given),6,9%,-20%,1
O=S(=O)(Nc1cccc(-c2ccc(N3CCCCCC3)nn2)c1)c1ccccc1Cl,u,14%,5µM*,-8
COc1ccc(-c2nc3n(n2)C(c2ccc(OC)c(OC)c2)C(C(=O)Nc2cccnc2)=C(C)N3)cc1 (stereo not given),x,x,6%,8
Cc1cc(C)cc(NC(=O)N2CCN(C(=O)c3nsc4ccccc34)CC2)c1,x,x,0%,4
COc1ccc(CN2CCN(Cc3ccc4ccccc4c3)CC2)cc1OC,-76*,11%,u,-49
COc1ccccc1N1CCN(CCC(=O)Nc2cccc(F)c2)CC1,-111*,-5%,-14%,-24
Cc1ccc(/C=C2\SC(=S)N(/N=C/c3cc([N+](=O)[O-])ccc3O)C2=O)o1,-75*,-4%,0%,-4
COC(=O)c1ccc(NC(=O)CCN2CCN(CCC(=O)Nc3ccc(C(=O)OC)cc3)CC2)cc1,-11,-4%,22%,-5
COc1ccc(NC(=O)C2(C)Cc3c(-c4ccc(NC(C)=O)cc4)ccnc3O2)cn1 (stereo not given),0,-5%,-8%,-16
Cc1ccc(-n2cc(-c3ccccc3)c3c(N4CCOCC4)ncnc32)cc1,27,7%,3.5µM*,2
CCCN(CCC)CCNC(=O)c1sc2nc3n(c(=O)c2c1C)CCCCC3,x,x,u,-10
COCCN1CCC(CNCc2cn(-c3cc(C)ccc3C)nc2-c2ccccc2)C1 (stereo not given),-13,-1%,2.8µM*,-4
C/C(=N\NC(=O)C1(C)CC1(Br)Br)c1cccc(NC(=O)c2ccc(C)o2)c1 (stereo not given),77,-21%,u,37*
O=C(Cn1c(C(=O)N2CCN(C3CCCC3)CC2)cc2sccc21)c1ccccc1,-78*,9%,0%,-37
CSc1ccc(CCNC(=O)c2ccc(-c3nc(COc4ccccc4)c(C)o3)cc2)cc1,x,x,7%,6
Cc1noc(C)c1C(=O)Nc1sc2c(c1C(N)=O)CCCCC2,23,11%,15%,47*
CN(C)CCCN(C(=O)c1sc2ccccc2c1Cl)c1nc2ccc(F)cc2s1,-15,4%,10µM*,-12
O=[N+]([O-])c1cccc(CN2CCCCCC2)c1,-55*,12%,1%,-25
SMILES,D3 antag,GLP1R ag,GLP1R inv ag,D3 ag
O=C(CCc1ccccc1)NC(NC(=S)Nc1ccc(Br)cc1)C(Cl)(Cl)Cl (stereo not given),-91*,-10%,u,-14
COC(=O)CCc1sc(Nc2ccc(OC)cc2)nc1-c1ccc(OC)cc1,x,x,-22%,7
CC(C)OCCCNC(=O)CCCn1c(SCC(N)=O)nc2c(sc3ccccc32)c1=O,x,x,5%,-8
Cc1ccc2c(c1)c(=O)c1ccccc1n2CCCC(=O)Nc1ccc(F)cc1F,x,x,-3%,23
Cc1ccc(CNC(=O)c2ccc(N3CCC4(CC3)CC(c3ccccc3)=NO4)c(N)c2)cc1,36,3%,13%,34*
CCCc1cc(C(=O)N(C2CCCCC2)C2CCCCC2)no1,14,-6%,8.9µM*,1
Cc1sc(-n2cccc2)c(C(C)NC(=O)Nc2cccc(C(F)(F)F)c2)c1C (stereo not given),x,x,8.9µM*,9
Cc1cc(C)c2oc(-c3cccc(NC(=O)c4cc5ccccc5o4)c3)nc2c1,x,x,3%,10
C[C@]12CCC(=O)C[C@@H]1CC[C@@H]1[C@@H]2CC[C@]2(C)C=CC[C@@H]12,19,-2%,3%,35*!
Fc1ccc(N2CCN(Cc3nnc(-c4ccccc4Cl)o3)CC2)cc1,x,x,-10%,2
CCOC(=O)c1ccc(NS(=O)(=O)c2ccc3c(c2)CCN3C(=O)CC)cc1,x,1%,-1%,-14
CCN(c1ccccc1)S(=O)(=O)c1cccc(C(=O)NCC(c2cccs2)N2CCOCC2)c1 (stereo not given),15,-3%,-21%,5
O=C(Oc1ccc(N2C(=O)C3C4CCC(C4)C3C2=O)cc1)c1ccco1 (stereo not given),2,0%,18%,6
CCCCNCC(O)(c1ccc(Cl)cc1)c1ccc(Cl)cc1,-87*,1%,u,-27
O=C(N/N=C/c1ccccc1)c1sccc1OCc1ccc(F)cc1,-10,11%,8.9µM*,2
Cc1onc(-c2ccccc2)c1C(=O)OCC(=O)Nc1ccccc1Cl,-24,-2%,-9%,-14
C=C(C)COc1ccc(-c2ncnc(C(F)(F)F)c2-c2ccc(OC)cc2)c(O)c1,-7,18%,7.9µM*,10
CCOC(=O)C1CCCN(Cc2ccc(OCc3ccccc3)c(OC)c2)C1 (stereo not given),-4,6%,u,-11
CC1(C)N=C(c2cccc(F)c2)C(=O)N1,16,-2%,0%,43*
CC1(C)CC(=O)C=C(c2ccc(Oc3ccccc3)cc2)C1,-65*,25%,3%,-6
CCC(C)NCCOCCOc1ccc(F)cc1 (stereo not given),-66*,1%,0%,-9
Cc1cc(F)ccc1NC(=O)c1ccc(NS(=O)(=O)c2cc(C(C)(C)C)ccc2C)cc1,-14,-4%,4.5µM*,5
CCCCCO,0,6%,1%,4
Cc1cc2cc(CCNC(=O)C(=O)c3c[nH]c4ccccc34)c(=O)[nH]c2cc1C,54,14%,10µM*,4
O=C(Nn1c(O)c(C=C2N=c3ccccc3=N2)sc1=S)c1cccc(Cl)c1,-53*,13%,0%,-22
SMILES,D3 antag,GLP1R ag,GLP1R inv ag,D3 ag
Cc1ccc(NC(=O)CCc2nc(-c3ccccc3F)no2)c(C)c1,x,x,1%,-2
CN(CC(=O)NC1CCN(Cc2ccccc2)CC1)S(=O)(=O)c1ccc(Br)s1,-56*,8%,-23%,-20
Cc1ccc(CN2CCN(Cc3ccccc3)C(CCO)C2)s1 (stereo not given),-53*,5%,-11%,-13
COC(=O)c1sc2cccc(F)c2c1S(=O)(=O)N1CCN(c2cccc(OC)c2)CC1,x,x,u,8
O=C1CC2(CCCC2)CC(=O)N1CCCCN1CCN(c2ncccn2)CC1,-100*,-5%,-13%,-89
O=C(c1ccccc1)N1CCN(Cc2ccc3c(c2)OCO3)CC1,-78*,13%,-13%,-25
COc1ccc(-c2cnnc(N/N=C/c3ccc(O)c(OC)c3)n2)cc1,13,2%,9%,32*

# Source: PubChem
